Our source for the binding signal values is article PMC12136788.

First the molecules themselves.
B1: chr2:43450610:43450611:-_ENSG00000152518_ENST00000282388|hu_mus|FALSE|FALSE (ssRNA)
RNA: GGGAGUUCUACAGUCCGACGAUCGUUAAAUAGUUUUUCAUAUUGAGUUGUGGUGCAGUGGUGCGGAUCAACUCAGAACAACUAAAAAUGAAGCACUUAUUUCCCAACAACUAUGAACUGAGCUCUGCCCAUAGCUUCCAGAGACAACAGAGGAUUGAGCAUCA
B2: chr14:23562722:23562723:-_ENSG00000100813_ENST00000605057|hu_mus|FALSE|FALSE (ssRNA)
RNA: GGGAGUUCUACAGUCCGACGAUCUGGCUCAUUUCCUCCCCGAUCUGUGAAUUUGGCUGGAAUGCAGCAUGGGGUGUUGAGUGUUUUUGUAAAUUUUCUAGCAUUAGAGCCCCUUUGAGCCGCUUGACCAGGGCACUCUUCUGCCAACAGAGGAUUGAGCAUCA
B3: 107524198_107526941_663_CDS_ENSMUSG00000028613_ENSMUST00000106731|mouse|control|control (ssRNA)
RNA: GGGAGUUCUACAGUCCGACGAUCGGGAUGAGGCGCGAGUAGUCCCGCUUCACCAGGUCUAUCCUCCGCACCUCGUGUCGGUUCGUGAAGAUCAGAGAUGGGCUCUUGCCGGCUACAGCUUUGCAGUUCUUGGUCAGUGUAUCCCAACAGAGGAUUGAGCAUCA
B4: chr11:72497679:72497680:+_ENSMUSG00000020794_ENSMUST00000021148|mus_mus|motif|central (ssRNA)
RNA: GGGAGUUCUACAGUCCGACGAUCUAUUGCUACAUCCAAUCCAAGAGAUGGGUGAAUCAUAGUACAAAAAGGACAAAGCACCGGGUGAUGACCCCUCCUCUGAAGUCAUCGUGAAAAACUCAAGUAAUUUACUAGUAUUUCAGUCAACAGAGGAUUGAGCAUCA
B5: chr10:35314101:35314102:-_ENSG00000108094_ENST00000537177|hu_mus|motif|central (ssRNA)
RNA: GGGAGUUCUACAGUCCGACGAUCUUCACCUGUACAGAGAUAAUGCAACCAUGUCAGCUUCCGUCCACUGAAAUGCUGGCGGUAAAACAAUUCAAACAUCUGUACACUUUUCUCUAGCUCUUGGGGAAUUGCAAAUGUAGAUGACAACAGAGGAUUGAGCAUCA
B6: chr9:88635815:88635816:+_ENSG00000135040_ENST00000361671|hu_hu|FALSE|FALSE (ssRNA)
RNA: GGGAGUUCUACAGUCCGACGAUCUCCUCCUGCCAAUAACUUCAUAACCACAAAGUUGGGUUUGGCAACCUUUAAAAUUCUAUUAACCUCAUGGUCCGGGUUAGGAAUAUUUUCCAAUAUCAUUUUUGCCUGUUGAAAGUGCUUCAACAGAGGAUUGAGCAUCA
B7: chrX:153994619:153994620:+_ENSG00000130826_ENST00000369550|hu_mus|FALSE|FALSE (ssRNA)
RNA: GGGAGUUCUACAGUCCGACGAUCUCCAACAUACUCUUUGCCUGCACUCUGUUGUGAUUUCACCAAACGAGUGGCUCGUUCAAUGCACACAAUUAAACAACCAGUCACUUUGGGAUCUAGUGUGCCACUGUGGCCAGUCUUCUCCAACAGAGGAUUGAGCAUCA
B8: chr18:43482294:43482295:-_ENSMUSG00000024501_ENSMUST00000121805|mus_mus|FALSE|FALSE (ssRNA)
RNA: GGGAGUUCUACAGUCCGACGAUCUGACAGAGUUUUGCCUAGCAUUUGAGAGGCCCUGGACUCAAUUGUCCAGCUCUACAAAAUGAAAUAAACAGAAAUUCCCCACCUCAAAAAAAAAAAACAACAACAACAACAACAAAAAACCAACAGAGGAUUGAGCAUCA
B9: chr7:17500836:17500837:-_ENSMUSG00000019370_ENSMUST00000019514|mus_mus|FALSE|FALSE (ssRNA)
RNA: GGGAGUUCUACAGUCCGACGAUCUGAACUGAACACAAUAUUGCCCGGUUUGUUUGUUUGUUUAAAAAAAAAAAAAAAAAAGGAAAAACAAAAAACCAAAAUAAAACCCCGAAACAUUCCGCAAAGUCCACAGCCUCACGCCUACAACAGAGGAUUGAGCAUCA
B10: chr2:203071915:203071916:-_ENSG00000116030_ENST00000392246|hu_hu|motif|central (ssRNA)
RNA: GGGAGUUCUACAGUCCGACGAUCCAAAGAGAUGGGGUGCCAGUUUUCAAUUCCGUUUUGAACACCACAUUACAAAAGAACGGUUUUUAAAAAUAAAAAAGGAUUGAGGGAAAAGAAAAAAAAUAAAAAGAAUAUCUAAACUGUCAACAGAGGAUUGAGCAUCA
B11: chr2:203071830:203071831:-_ENSG00000116030_ENST00000392246|hu_hu|FALSE|FALSE (ssRNA)
RNA: GGGAGUUCUACAGUCCGACGAUCAGGGGACUGAGGCUUGAUCACCAAAAAUCAGCACAAUGAAAACAAACAAUAAUGAAUAAUGAGCACUAGAAUUCAAAUUACCAGAUGUUUCAAAGAGAUGGGGUGCCAGUUUUCAAUUCCCAACAGAGGAUUGAGCAUCA
B12: chr2:203071915:203071916:-_ENSG00000116030_ENST00000392246|hu_hu|FALSE|FALSE (ssRNA)
RNA: B10 RNA with G81U, G82A
B13: chr10:22825647:22825648:-_ENSG00000150867_ENST00000376573|hu_hu|FALSE|FALSE (ssRNA)
RNA: GGGAGUUCUACAGUCCGACGAUCUCAUCAUUAUUAUCUUCAUUAUUCUGAAUACUGUCUCACAUCUUUCAACUCCAAAAAAAAAAAAAAAAAAAAAAAACUGAUCCACAGUUUGUUGUGUGAUGCCAACACGGUGCCUGACAUCAACAGAGGAUUGAGCAUCA
B14: chr19:60013232:60013233:-_ENSMUSG00000040022_ENSMUST00000171986|mus_hu|FALSE|FALSE (ssRNA)
RNA: GGGAGUUCUACAGUCCGACGAUCCUUAUCUUUUAACUUUGCAAAAGGAGAUCUGGUUUUGUCCUUCAUUGAUAAGUCAAACAUACUUGCGGUCAUAUUGUUCCUCAUAAACUGAAUAUUGACCUUUAUCUCACCCCUGUUUUUCAACAGAGGAUUGAGCAUCA
B15: chr5:180275300:180275301:-_ENSG00000196670_ENST00000512132|hu_hu|FALSE|FALSE (ssRNA)
RNA: GGGAGUUCUACAGUCCGACGAUCUCAUCAUCACUGCCCCCUCCCAAACCAAUUACAUCAAGUUUAUACUUAAAGACCACUAAUAUUAAAUAAAUUUAUAUUCCCUGAAACCUAUCCUCCCUGAAUUUGCCUGUUGGAGGCCCUCAACAGAGGAUUGAGCAUCA

Positions count from the first letter of the chain named. Over roughly 24,000 sequences, “enrichment r” has its median near 0.99; the highest 2% begin near 3.7. This is one part of a sample in which the highest values are shown more often than they occur.

The test has as its target T1, UNK ZnF1-3 (human, UniProt Q9C0B0 31-174).
T1 sequence: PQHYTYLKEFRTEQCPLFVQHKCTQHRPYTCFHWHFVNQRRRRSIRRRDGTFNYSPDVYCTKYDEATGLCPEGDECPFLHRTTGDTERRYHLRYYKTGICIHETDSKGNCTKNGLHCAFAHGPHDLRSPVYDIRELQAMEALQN
Put plainly: nsRBNS (natural sequence RNA bind-n-seq); RBNS binding buffer (assumed for nsRBNS): 25 mM Tris pH 7.5, 150 mM KCl, 3 mM MgCl2, 0.01% Triton X-100, 500 ug/ml BSA, 20 U/ml SUPERase-In, 4 C; UNK is unkempt and MSI1 is Musashi-1; names of the RNAs are library labels; protein concentration not given here; high values mean tight binding.
For B1, the binding signal came out at 1.32 enrichment R.

Molecule B2 had a binding signal of 0.906 enrichment R.

In the case of B3, the binding signal is 0.464 enrichment R.

B4 had a binding signal of 0.978 enrichment R.

Consider B5, for which the binding signal amounted to 0.886 enrichment R.

B6 returned a binding signal of 1.04 enrichment R.

In the case of B7, the binding signal stood at 0.751 enrichment R.

B8 displayed a binding signal of 3.06 enrichment R.

As to B9, the binding signal amounted to 6.58 enrichment R.

In turn, B10 yielded a binding signal of 20.1 enrichment R.

With B11, the binding signal was found to be 3.55 enrichment R.

Consider B12, for which the binding signal was 32.1 enrichment R.

B13 had a binding signal of 5.07 enrichment R.

In the case of B14, the binding signal came to 0.548 enrichment R.

With B15, the binding signal was determined as 3.55 enrichment R.
